This is an account of results in ChEMBL document CHEMBL1961873, “Compounds: GSK PKIS; Assays: Nanosyn kinase panel” (2012).

Where “and” joins values, the source holds several entries; their conditions need not be identical. Equal values may be shown once.

The target of the first assay is Cyclin-dependent kinase 4 (Homo sapiens) (UniProt P11802). The note with it: at 1 µM.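 Further: enzyme tested as the CDK4–cyclin D complex, with the value reported as mean percent inhibition.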
Chain of Cyclin-dependent kinase 4 (Homo sapiens) (P11802 whole entry): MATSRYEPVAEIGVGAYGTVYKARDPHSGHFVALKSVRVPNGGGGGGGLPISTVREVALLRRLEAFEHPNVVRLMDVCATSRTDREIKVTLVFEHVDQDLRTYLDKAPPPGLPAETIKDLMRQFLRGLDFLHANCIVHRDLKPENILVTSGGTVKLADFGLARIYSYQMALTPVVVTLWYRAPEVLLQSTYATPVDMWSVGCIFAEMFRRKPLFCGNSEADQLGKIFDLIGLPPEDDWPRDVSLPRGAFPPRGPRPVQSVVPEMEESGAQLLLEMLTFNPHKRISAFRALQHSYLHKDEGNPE
The term inhibition denotes the drop in the measured response relative to a control, in per cent. A high value points to strong suppression. In turn, `CS(=O)(=O)Nc1ccc(-c2cc(-c3ccccc3)cc(C(N)=O)c2N)cc1` gave an inhibition of 1.63%.

On to `COc1cccc(Nc2nccc(-c3cnn4ncccc34)n2)c1`, for which the inhibition turned out to be 76.9%. Still for that read-out and setting: the figure for `CS(=O)(=O)CCNCc1ccc(-c2ccc3ncnc(Nc4ccc(OCc5ccccc5)cc4)c3c2)o1` is 2.98%. Still for that read-out and setting: to `CC(C)c1ccc(-c2cc(-c3c[nH]nc3-c3ccccn3)ccn2)cc1` belongs 1.46%; to `FC(F)(F)CNc1nccc(-c2cnn3ncccc23)n1`, 10.8%; to `Cc1nnc(-c2cccc(-c3ccc(C(=O)NCC4CC4)cc3)c2)o1`, 2.47%. Molecule `COc1ccc(-c2nn3ncccc3c2-c2ccnc(Nc3ccc(F)c(F)c3)n2)cc1` came in with an inhibition of 1.71%. As to `O=C(Nc1n[nH]c2nnc(-c3cccnc3)cc12)C1CC1`, the inhibition worked out at 56.1%. The same measure, in the same setting: the figure for `NS(=O)(=O)c1ccc(N/N=C2\C(=O)Nc3cccc(CCc4ccncc4)c32)cc1` is 29.4%; for `CNC(=O)c1cncc(/C=C/c2ccccc2C)c1` it is 7.47%. Still for that read-out and setting: to `NS(=O)(=O)c1ccc(N/N=C2\C(=O)Nc3ccc(C(=O)NCc4ccncc4)cc32)cc1` belongs 52.3%; to `CCS(=O)(=O)c1ccc(OC)c(Nc2ncc(-c3cccc(F)c3)o2)c1`, 4.19%; to `COc1cccc(-n2ncc3c(N/N=C/c4ccc(C(=O)NCCN(C)C)cc4)ncnc32)c1`, 71.4%. For the molecule `COC(=O)Nc1nc2ccc(Oc3ccc(NC(=O)Nc4cc(C(F)(F)F)ccc4F)cc3)cc2s1`, the inhibition is 2.02%. Regarding `Cn1c(-c2nonc2N)nc2cnccc21`, the inhibition amounted to 3.9%. The same measure, in the same setting: the figure for `CCN1CCC(C(=O)Nc2n[nH]c3nnc(-c4cccc(F)c4F)cc23)CC1` is 36.6%.

In the next assay the target is Cyclin-dependent kinase 5 (Homo sapiens) (UniProt Q00535). To be noted: at 0.1 µM.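 Further: enzyme tested as the CDK5/p35 complex, values are mean percent inhibition.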
Chain of Cyclin-dependent kinase 5 (Homo sapiens) (Q00535 whole entry, looked up): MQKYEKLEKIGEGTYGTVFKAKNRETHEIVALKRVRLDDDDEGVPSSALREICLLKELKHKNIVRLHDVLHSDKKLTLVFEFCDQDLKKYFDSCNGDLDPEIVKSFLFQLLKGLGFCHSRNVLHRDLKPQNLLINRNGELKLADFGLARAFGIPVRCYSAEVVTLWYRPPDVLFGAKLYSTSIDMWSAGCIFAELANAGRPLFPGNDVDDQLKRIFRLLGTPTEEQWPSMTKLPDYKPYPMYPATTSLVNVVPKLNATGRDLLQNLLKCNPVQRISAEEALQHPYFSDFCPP
Take `Cc1cc(O)cc(C)c1/C=C/c1cncc(C(N)=O)c1`: the inhibition was 0.63%.

In turn, `CC1=C(C(=O)Nc2ccc3[nH]ncc3c2)C(c2ccc(F)cc2)N=C(c2ccc(C(F)(F)F)nc2)N1` (configuration not stated) yielded an inhibition of 0.56%. Same read-out and setting: to `COc1c(C(N)=O)cc(-c2ccc(Cl)cc2)cc1-c1ccc(S(N)(=O)=O)cc1` belongs 0.65%; to `Cc1cc(O)cc(C)c1/C=C/c1cncc(C(=O)OC(C)(C)C)c1`, 0.74%. Same read-out and setting: the figure for `COc1ccc(Nc2ncc(-c3ccccc3)o2)cc1OC` is 11.1%; for `Fc1ccc(Nc2nccc(-c3c(-c4ccc(C(F)(F)F)cc4)nn4ncccc34)n2)cc1F` it is 0.28%; for `O=C(O[C@H]1CN[C@H](C#Cc2cc3ncnc(Nc4ccc(OCc5cccc(F)c5)c(Cl)c4)c3s2)C1)N1CCOCC1` it is 0.49%. The same measure, in the same setting: the figure for `COc1ccc2ncn(-c3cc(O[C@H](C)c4ccccc4C(F)(F)F)c(C(N)=O)s3)c2c1` is 0.13%. As to `CNC(=O)c1ncccc1Nc1nc(Nc2cc3c(cc2OC)CCCN3C(=O)CN(C)C)nc2[nH]ccc12`, the inhibition worked out at 3.84%.

As to `COc1ccccc1-c1cc(/C=C2\C(=O)Nc3ncc(Br)cc32)cc(Br)c1O`, the inhibition amounted to 4.84%. `c1cnn2ncc(-c3ccnc(NCCCN4CCOCC4)n3)c2c1` yielded an inhibition of 0.21%. Still for that read-out and setting: to `CCCNc1cccc(-n2ncc3c(N/N=C/c4ccncc4)ncnc32)c1` belongs 1.35%. Same read-out and setting: the figure for `OCCCNc1nccc(-c2c(-c3ccc(F)cc3)nn3cc(C(F)(F)F)ccc23)n1` is 2.06%; for `CS(=O)(=O)Nc1ccc(-c2ccc3c(NC(=O)C4CC4)n[nH]c3c2)cc1` it is 0.45%. Still for that read-out and setting: the figure for `CN1CCC(C(=O)Nc2n[nH]c3nc(-c4ccc(O)cc4)c(Br)cc23)CC1` is 0.17% and 1.86%; for `CS(=O)(=O)Nc1ccc(-c2cc(-c3ccccc3)cc(C(N)=O)c2N)cc1` it is 0.11%. With `COc1cccc(Nc2nccc(-c3cnn4ncccc34)n2)c1`, the inhibition was 59.3%.

`CS(=O)(=O)CCNCc1ccc(-c2ccc3ncnc(Nc4ccc(OCc5ccccc5)cc4)c3c2)o1` showed an inhibition of 0.58%. Same read-out and setting: to `CC(C)c1ccc(-c2cc(-c3c[nH]nc3-c3ccccn3)ccn2)cc1` belongs 0.18%; to `FC(F)(F)CNc1nccc(-c2cnn3ncccc23)n1`, 3.62%. Take `Cc1nnc(-c2cccc(-c3ccc(C(=O)NCC4CC4)cc3)c2)o1`: the inhibition turned out to be 0.47%. On the same count and under the same terms, to `COc1ccc(-c2nn3ncccc3c2-c2ccnc(Nc3ccc(F)c(F)c3)n2)cc1` belongs 0.48%. On the same count and under the same terms, the figure for `O=C(Nc1n[nH]c2nnc(-c3cccnc3)cc12)C1CC1` is 27.2%. As for `NS(=O)(=O)c1ccc(N/N=C2\C(=O)Nc3cccc(CCc4ccncc4)c32)cc1`, the inhibition stood at 19.4%.

Regarding `CNC(=O)c1cncc(/C=C/c2ccccc2C)c1`, the inhibition was 4.11%.

The molecule `NS(=O)(=O)c1ccc(N/N=C2\C(=O)Nc3ccc(C(=O)NCc4ccncc4)cc32)cc1` registered an inhibition of 47.7%. Still for that read-out and setting: the figure for `CCS(=O)(=O)c1ccc(OC)c(Nc2ncc(-c3cccc(F)c3)o2)c1` is 0.21%; for `COc1cccc(-n2ncc3c(N/N=C/c4ccc(C(=O)NCCN(C)C)cc4)ncnc32)c1` it is 37.9%. On the same count and under the same terms, the figure for `COC(=O)Nc1nc2ccc(Oc3ccc(NC(=O)Nc4cc(C(F)(F)F)ccc4F)cc3)cc2s1` is 0.77%; for `Cn1c(-c2nonc2N)nc2cnccc21` it is 1.09%. Still for that read-out and setting: the figure for `CCN1CCC(C(=O)Nc2n[nH]c3nnc(-c4cccc(F)c4F)cc23)CC1` is 2.96%.
